Measurements taken from PubChem BioAssay.
For part of these data: Results with a measured potency or affinity are listed apart. Active and inactive are the calls of the source.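 Rule for the calls, unless noted: active = calcium signal rise above buffer-control mean plus 5 SD in both duplicates, and also a hit in the primary screen; inactive = the rest.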

How the values were obtained:
[1] = test system: TRPC4 beta (transient receptor potential cation channel C4), mouse; assay: activators of mouse TRPC4 channel, confirmation, cell-based, Fluo4 calcium, HEK293 TRPC4beta/mu-opioid, duplicates, 10 µM (AID 2426;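 active = fluorescence ratio normalized to control raised more than 50% in primary screen plus both repeat runs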;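 for activation: percent rise of integrated ratio over buffer wells lacking compound which define 0%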); settings: Fluo4 calcium fluorescence, at 10 µM; active compounds read high
[2] = test system: transient receptor potential cation channel C4 beta (TRPC4), mouse; assay: activators of mouse TRPC4 channel, confirmation, cell-based, second round, Fluo4, HEK293 TRPC4beta/mu-opioid, 1 µM (AID 2461;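 active = primary screen active and over 50% activation in each of two duplicate runs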;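 for activation: 0% = wells without test compound as baseline of integrated fluorescence ratio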); settings: Fluo4 calcium fluorescence, at 1 µM; active compounds read high
[3] = test system: TRPC4 (transient receptor potential cation channel C4 beta), mouse; assay: positive allosteric modulators of mouse TRPC4, confirmation, cell-based, second round, Fluo-4, HEK293 TRPC4beta/mu-opioid, 1 µM (AID 2554;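 active = primary screen hit whose fluorescence ratio, in both repeats, exceeds the weak agonist control mean by 3 SD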); settings: DAMGO EC20, Fluo-4 calcium flux, at 1 µM; active compounds read high
[4] = test system: TRPC4 beta (transient receptor potential cation channel C4), mouse; assay: positive allosteric modulators of mouse TRPC4, confirmation, cell-based, Fluo-4, HEK293 TRPC4beta/mu-opioid (AID 2555;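 active = primary screen hit whose calcium fluorescence ratio, in both repeats, exceeds the weak agonist control mean by 3 SD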); settings: DAMGO EC20, Fluo-4 calcium flux, at 10 µM; active compounds read high
[5] = target: Short transient receptor potential channel 4 (Mus musculus) (UniProt Q9QUQ5); assay: inhibitors of mouse TRPC4 channel, confirmation, cell-based, Fluo4, HEK293 TRPC4beta/mu-opioid (AID 2636;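 active = calcium signal cut by more than 3 SD below the full-agonist control yet still positive, in both repeats and the earlier primary screen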); settings: DAMGO, Fluo4 calcium flux, at 10 µM; active compounds read high
Short transient receptor potential channel 4 (Mus musculus), sequence (Q9QUQ5 whole entry, looked up): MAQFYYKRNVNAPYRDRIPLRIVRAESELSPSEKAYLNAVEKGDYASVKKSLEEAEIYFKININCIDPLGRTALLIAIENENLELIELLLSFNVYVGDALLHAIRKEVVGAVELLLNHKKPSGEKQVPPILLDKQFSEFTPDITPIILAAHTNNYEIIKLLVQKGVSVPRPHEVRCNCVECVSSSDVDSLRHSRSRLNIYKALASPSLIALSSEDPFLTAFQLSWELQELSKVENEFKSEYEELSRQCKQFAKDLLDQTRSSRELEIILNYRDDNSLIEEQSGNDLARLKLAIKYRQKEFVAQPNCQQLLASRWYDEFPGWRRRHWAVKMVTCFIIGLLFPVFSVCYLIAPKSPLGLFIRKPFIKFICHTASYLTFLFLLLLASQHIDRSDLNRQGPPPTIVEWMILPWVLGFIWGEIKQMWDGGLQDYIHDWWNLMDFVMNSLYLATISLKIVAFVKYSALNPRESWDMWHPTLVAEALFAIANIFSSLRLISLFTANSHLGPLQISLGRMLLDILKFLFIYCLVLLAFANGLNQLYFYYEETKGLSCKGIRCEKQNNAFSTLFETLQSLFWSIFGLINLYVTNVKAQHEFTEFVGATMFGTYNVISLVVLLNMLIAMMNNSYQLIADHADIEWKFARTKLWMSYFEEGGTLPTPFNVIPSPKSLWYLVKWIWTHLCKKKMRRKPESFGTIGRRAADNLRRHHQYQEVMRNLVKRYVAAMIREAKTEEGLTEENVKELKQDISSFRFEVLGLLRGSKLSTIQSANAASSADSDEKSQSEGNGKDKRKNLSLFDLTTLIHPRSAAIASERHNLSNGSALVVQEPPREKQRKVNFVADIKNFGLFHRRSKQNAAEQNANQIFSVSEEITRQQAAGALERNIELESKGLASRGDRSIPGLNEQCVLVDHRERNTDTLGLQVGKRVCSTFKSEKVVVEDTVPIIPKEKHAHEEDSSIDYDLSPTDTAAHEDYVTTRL

[6] = target: Short transient receptor potential channel 4 (Mus musculus) (UniProt Q9QUQ5); assay: inhibitors of mouse TRPC4 channel, confirmation, cell-based, second round, Fluo4, HEK293 TRPC4beta/mu-opioid, 1 µM (AID 2637;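 active = calcium signal ratio cut to more than 3 SD under the fully stimulated control mean yet still positive, in both repeats and the primary screen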); settings: Fluo4 calcium flux, DAMGO, at 1 µM; active compounds read high
[7] = target: Short transient receptor potential channel 4 (Mus musculus) (UniProt Q9QUQ5); assay: TRPC4 positive allosteric modulators, dose response, cell-based, HEK293 TRPC4/mu-opioid, Fluo-4 calcium, EC20 DAMGO (AID 434941;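 active = earlier screen potentiator hit that boosts the TRPC4 ion channel at some dose, with a dose response; inactive = no potentiation, no dose response, or not a prior hit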;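 note: calcium entry triggered by an EC20 dose of DAMGO at the co-expressed mu-opioid receptor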)
[8] = target: Short transient receptor potential channel 4 (Mus musculus) (UniProt Q9QUQ5); assay: mouse TRPC4 channel inhibitors, dose response, cell-based, HEK293 TRPC4/mu-opioid, Fluo-4 calcium (AID 434942;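 active = primary screen inhibitor hit that blocks the TRPC4 channel at some tested dose, yielding a dose curve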)
[9] = target: Short transient receptor potential channel 6 (Mus musculus) (UniProt Q61143); assay: inhibition of mouse TRPC6 channel, confirmation, selectivity assay for TRPC4 inhibitor project, cell-based, HEK293, membrane potential dye, duplicate (AID 434948;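 active = active in primary screen and both duplicates, each dropping signal beyond three positive-control SD with fluorescence still positive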); settings: HEK293 TRPC6, membrane potential dye fluorescence, at 10 µM, stimulated with maximal-effect acetylcholine; active compounds read high
Short transient receptor potential channel 6 (Mus musculus), sequence (Q61143 whole entry, looked up): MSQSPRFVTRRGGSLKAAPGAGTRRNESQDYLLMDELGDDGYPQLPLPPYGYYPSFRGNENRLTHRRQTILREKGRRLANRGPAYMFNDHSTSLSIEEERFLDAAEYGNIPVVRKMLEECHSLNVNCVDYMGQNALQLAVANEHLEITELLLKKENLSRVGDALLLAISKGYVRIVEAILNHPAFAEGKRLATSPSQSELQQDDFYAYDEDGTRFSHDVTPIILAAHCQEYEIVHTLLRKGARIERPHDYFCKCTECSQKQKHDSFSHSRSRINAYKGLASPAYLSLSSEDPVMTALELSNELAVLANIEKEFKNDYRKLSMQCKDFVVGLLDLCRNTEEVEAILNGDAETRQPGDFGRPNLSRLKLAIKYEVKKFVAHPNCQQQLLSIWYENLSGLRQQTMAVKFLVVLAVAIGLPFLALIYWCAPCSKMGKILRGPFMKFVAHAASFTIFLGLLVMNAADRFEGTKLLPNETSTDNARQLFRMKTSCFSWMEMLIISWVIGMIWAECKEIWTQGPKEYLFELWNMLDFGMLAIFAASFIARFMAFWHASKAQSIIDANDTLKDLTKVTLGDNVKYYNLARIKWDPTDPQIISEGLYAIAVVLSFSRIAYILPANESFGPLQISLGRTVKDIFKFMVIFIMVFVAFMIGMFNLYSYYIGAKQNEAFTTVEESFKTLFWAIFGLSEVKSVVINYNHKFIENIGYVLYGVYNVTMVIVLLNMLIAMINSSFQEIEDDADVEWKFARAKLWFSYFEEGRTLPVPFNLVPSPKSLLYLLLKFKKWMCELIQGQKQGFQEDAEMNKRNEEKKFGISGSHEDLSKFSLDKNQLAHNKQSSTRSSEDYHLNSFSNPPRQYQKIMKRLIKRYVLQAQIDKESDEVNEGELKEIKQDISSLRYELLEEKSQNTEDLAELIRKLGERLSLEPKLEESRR

[10] = target: Short transient receptor potential channel 6 (Mus musculus) (UniProt Q61143); assay: activation of mouse TRPC6 channel, confirmation, selectivity assay for TRPC4 activator project, cell-based, HEK293, membrane potential dye, duplicate (AID 434950;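 active = membrane potential signal rise above negative control mean plus 3 SD in both duplicates, also active in the earlier TRPC4 screen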;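 for activation: 0% = buffer only wells and 100% = acetylcholine maximal-effect wells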); settings: HEK293 TRPC6, membrane potential fluorescence, at 10 µM; active compounds read high
[11] = target: Short transient receptor potential channel 6 (Mus musculus) (UniProt Q61143); assay: TRPC6 potentiation by TRPC4 potentiator hits, confirmation, selectivity assay for TRPC4 potentiator project, HEK293 cells, membrane potential dye, duplicate (AID 434952;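 active = compound raising the membrane signal above positive-control mean plus 3 SD in both repeats, and a primary screen hit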); settings: HEK293 TRPC6, membrane potential dye fluorescence, at 10 µM, maximal acetylcholine added after compound; active compounds read high
[12] = target: Short transient receptor potential channel 4 (Mus musculus) (UniProt Q9QUQ5); assay: calcium flux activators in TRPC4/5HT1a cells, counter-screen for TRPC4 activator project, cell-based, second counter screen, HEK293 TRPC4/5HT1a, Fluo-4 (AID 434977); settings: Fluo-4 calcium flux, at 10 µM; active compounds read high;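 for activation: plate controls were assay buffer for no effect and maximal serotonin response for full effect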
[13] = calcium flux inhibitors in TRPC4/5HT1a cells, confirmation, counter-screen for TRPC4 inhibitor project, cell-based, second counter screen, HEK293 TRPC4/5HT1a, Fluo-4 (AID 434978;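 active = primary screen active whose calcium signal fell more than 3 SD beyond the full-serotonin control mean in both duplicate plates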;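 note: serotonin given first at submaximal then at maximal dose after compound preincubation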); settings: Fluo-4 calcium flux, at 10 µM, serotonin added to trigger calcium flux; active compounds read high
[14] = test system: TRPC4 (mouse), co-expressed with 5HT1a in HEK293; assay: calcium flux potentiators in TRPC4/5HT1a cells, confirmation, counter-screen for TRPC4 potentiator project, cell-based, second counter screen, HEK293 TRPC4/5HT1a, Fluo-4 (AID 434979;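 active = signal rise over 3 SD above mean of control wells given weak agonist, in both repeats and first screen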); settings: Fluo-4 calcium flux, at 10 µM, serotonin added at its EC20 dose; active compounds read high
[15] = calcium flux activation in mu-opioid HEK293 cells, confirmation, counter-screen for TRPC4 activator project, cell-based, HEK293 mu-opioid receptor line (AID 449723;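 active = hit in primary screen, with calcium signal over 5 SD above buffer well mean in both duplicates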;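 note: counter screen cells carry the mu-opioid receptor alone and lack TRPC4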); settings: Fluo-4 calcium fluorescence, at 10 µM; active compounds read high
[16] = calcium flux enhancement in mu-opioid HEK293 cells, confirmation, counter-screen for TRPC4 allosteric potentiator project, cell-based, HEK293 mu-opioid receptor line (AID 449724;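 active = calcium signal rise more than 3 SD above the low-dose agonist control mean, in both duplicate plates and the primary screen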); settings: Fluo-4 calcium flux, at 10 µM, compound added before EC20 DAMGO stimulus; active compounds read high

| Structure (SMILES) | activation [1] | outcome [2] | outcome [3] | outcome [4] | outcome [5] | outcome [6] | outcome [7] | outcome [8] | outcome [9] | outcome [10] | outcome [11] | outcome [12] | outcome [13] | outcome [14] | outcome [15] | outcome [16] | activation [2] | activation [10] | activation [12] | outcome [1] |
| --- | --- | --- | --- | --- | --- | --- | --- | --- | --- | --- | --- | --- | --- | --- | --- | --- | --- | --- | --- | --- |
| CN(C)CCCN(C(=O)c1ccc(S(=O)(=O)N2CCOCC2)cc1)c1nc2ccc(F)cc2s1 | 104% (active) | inactive | inactive | inactive | inactive | inactive | inactive | inactive | inactive | inactive | inactive | inactive | inactive | inactive | inactive | inactive |  |  |  |  |
| O=C(C1CCCN(Cc2ccncc2)C1)N1CCc2ccccc2C1 (stereo not given) | 204% (active) |  | inactive | inactive | inactive | inactive | inactive | inactive | inactive |  | inactive |  | inactive | inactive | inactive | inactive | 149% (active) | 27.5% (active) | 84.2% (active) |  |
| CCOc1ccccc1CN1CCNC(=O)C1CC(=O)N(C)CCc1ccccn1 (stereo not given) | 235% (active) |  | inactive | inactive | inactive | inactive | inactive | inactive | inactive |  | inactive |  | inactive | inactive | inactive | inactive | 76% (active) | 27% (active) | 72.6% (active) |  |
| COc1ccc(C(=O)NC(=S)NNC(=O)c2c(-c3ccccc3)noc2C)cc1OC |  | inactive | inactive | inactive | inactive | inactive | inactive | inactive | inactive |  | inactive |  | inactive | inactive | inactive | inactive |  | 39% (active) | 24.4% (active) | inactive |
| COc1ccc(C(=O)NC(=S)NNC(=O)CCc2ccccc2)cc1 | 100% (active) | inactive | inactive | inactive | inactive | inactive | inactive | inactive | inactive |  | inactive |  | inactive | inactive | inactive | inactive |  | 25% (active) | 61.1% (active) |  |
| COc1ccc(-c2cc(C#N)nc(N3CCNCC3)n2)cc1 | 176% (active) | inactive | inactive | inactive | inactive | inactive | inactive | inactive | inactive | inactive | inactive | inactive | inactive | inactive | inactive | inactive |  |  |  |  |
| CCOC(=O)C1(Cc2cccc(F)c2)CCN(Cc2cnc(C)s2)CC1 |  | inactive | inactive | inactive | inactive | inactive | inactive | inactive | inactive |  | inactive | inactive | inactive | inactive | inactive | inactive |  | 44% (active) |  | inactive |
| CN1CCC(CNC(=O)Nc2ccccc2)(c2ccccc2)CC1 | 97% (active) |  | inactive | inactive | inactive | inactive | inactive | inactive | inactive | inactive | inactive | inactive | inactive | inactive | inactive | inactive | 52% (active) |  |  |  |
| Cc1cc(-c2nn(-c3ccccc3F)cc2CNCCc2cnc[nH]2)c(C)s1 | 89% (active) |  | inactive | inactive | inactive | inactive | inactive | inactive | inactive | inactive | inactive |  | inactive | inactive | inactive | inactive | 87% (active) |  | 39.8% (active) |  |
| O=C(c1cccs1)N1CCN(c2ncc(Br)cn2)CC1 | 215% (active) |  | inactive | inactive | inactive | inactive | inactive | inactive | inactive |  | inactive |  | inactive | inactive | inactive | inactive | 91% (active) | 35.5% (active) | 79.8% (active) |  |
| CC(=O)Nc1ccc(CN2CCCC(C(=O)c3cccc(C(F)(F)F)c3)C2)cc1 (stereo not given) | 96% (active) | inactive | inactive | inactive | inactive | inactive | inactive | inactive | inactive |  | inactive | inactive | inactive | inactive | inactive | inactive |  | 29.5% (active) |  |  |
| Cc1nc(/N=C(\N)NC(=O)NC2CCCCC2)nc2ccccc12 | 99% (active) |  | inactive | inactive | inactive | inactive | inactive | inactive | inactive | inactive | inactive |  | inactive | inactive | inactive | inactive | 66% (active) |  | 36.2% (active) |  |
| O=C(c1c(F)cccc1F)N1CCN(c2ncc(Br)cn2)CC1 | 158% (active) |  | inactive | inactive | inactive | inactive | inactive | inactive | inactive |  | inactive |  | inactive | inactive | inactive | inactive | 86% (active) | 34% (active) | 68.5% (active) |  |
| Cc1cccc(C)c1OCC(O)CN (stereo not given) | 90% (active) | inactive | inactive | inactive | inactive | inactive | inactive | inactive | inactive |  | inactive |  | inactive | inactive | inactive | inactive |  | 30.5% (active) | 20.1% (active) |  |
| COc1ccc(C(CNC(=O)c2ccc(S(=O)(=O)N(C)C)cc2)N(C)C)cc1 (stereo not given) | 296% (active) |  | inactive | inactive | inactive | inactive | inactive | inactive | inactive |  | inactive | inactive | inactive | inactive | inactive | inactive | 179% (active) | 29% (active) |  |  |
